FAS-TE inh: inhibitors of human fatty acid synthase thioesterase domain. P49327. recombinant FAS-TE, OMFH fluorogenic substrate, fluorescence endpoint. inhibition, % at 15 µM. hit rate 0.67% among 360,000. AID 602261;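 active = compounds whose normalised, plate-corrected inhibition of enzyme fluorescence in the single-dose primary screen is 50% or more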;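 note: 0% = DMSO with enzyme and 100% = substrate without enzyme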
Target sequence (P49327 whole entry, looked up, the tested form may be a part): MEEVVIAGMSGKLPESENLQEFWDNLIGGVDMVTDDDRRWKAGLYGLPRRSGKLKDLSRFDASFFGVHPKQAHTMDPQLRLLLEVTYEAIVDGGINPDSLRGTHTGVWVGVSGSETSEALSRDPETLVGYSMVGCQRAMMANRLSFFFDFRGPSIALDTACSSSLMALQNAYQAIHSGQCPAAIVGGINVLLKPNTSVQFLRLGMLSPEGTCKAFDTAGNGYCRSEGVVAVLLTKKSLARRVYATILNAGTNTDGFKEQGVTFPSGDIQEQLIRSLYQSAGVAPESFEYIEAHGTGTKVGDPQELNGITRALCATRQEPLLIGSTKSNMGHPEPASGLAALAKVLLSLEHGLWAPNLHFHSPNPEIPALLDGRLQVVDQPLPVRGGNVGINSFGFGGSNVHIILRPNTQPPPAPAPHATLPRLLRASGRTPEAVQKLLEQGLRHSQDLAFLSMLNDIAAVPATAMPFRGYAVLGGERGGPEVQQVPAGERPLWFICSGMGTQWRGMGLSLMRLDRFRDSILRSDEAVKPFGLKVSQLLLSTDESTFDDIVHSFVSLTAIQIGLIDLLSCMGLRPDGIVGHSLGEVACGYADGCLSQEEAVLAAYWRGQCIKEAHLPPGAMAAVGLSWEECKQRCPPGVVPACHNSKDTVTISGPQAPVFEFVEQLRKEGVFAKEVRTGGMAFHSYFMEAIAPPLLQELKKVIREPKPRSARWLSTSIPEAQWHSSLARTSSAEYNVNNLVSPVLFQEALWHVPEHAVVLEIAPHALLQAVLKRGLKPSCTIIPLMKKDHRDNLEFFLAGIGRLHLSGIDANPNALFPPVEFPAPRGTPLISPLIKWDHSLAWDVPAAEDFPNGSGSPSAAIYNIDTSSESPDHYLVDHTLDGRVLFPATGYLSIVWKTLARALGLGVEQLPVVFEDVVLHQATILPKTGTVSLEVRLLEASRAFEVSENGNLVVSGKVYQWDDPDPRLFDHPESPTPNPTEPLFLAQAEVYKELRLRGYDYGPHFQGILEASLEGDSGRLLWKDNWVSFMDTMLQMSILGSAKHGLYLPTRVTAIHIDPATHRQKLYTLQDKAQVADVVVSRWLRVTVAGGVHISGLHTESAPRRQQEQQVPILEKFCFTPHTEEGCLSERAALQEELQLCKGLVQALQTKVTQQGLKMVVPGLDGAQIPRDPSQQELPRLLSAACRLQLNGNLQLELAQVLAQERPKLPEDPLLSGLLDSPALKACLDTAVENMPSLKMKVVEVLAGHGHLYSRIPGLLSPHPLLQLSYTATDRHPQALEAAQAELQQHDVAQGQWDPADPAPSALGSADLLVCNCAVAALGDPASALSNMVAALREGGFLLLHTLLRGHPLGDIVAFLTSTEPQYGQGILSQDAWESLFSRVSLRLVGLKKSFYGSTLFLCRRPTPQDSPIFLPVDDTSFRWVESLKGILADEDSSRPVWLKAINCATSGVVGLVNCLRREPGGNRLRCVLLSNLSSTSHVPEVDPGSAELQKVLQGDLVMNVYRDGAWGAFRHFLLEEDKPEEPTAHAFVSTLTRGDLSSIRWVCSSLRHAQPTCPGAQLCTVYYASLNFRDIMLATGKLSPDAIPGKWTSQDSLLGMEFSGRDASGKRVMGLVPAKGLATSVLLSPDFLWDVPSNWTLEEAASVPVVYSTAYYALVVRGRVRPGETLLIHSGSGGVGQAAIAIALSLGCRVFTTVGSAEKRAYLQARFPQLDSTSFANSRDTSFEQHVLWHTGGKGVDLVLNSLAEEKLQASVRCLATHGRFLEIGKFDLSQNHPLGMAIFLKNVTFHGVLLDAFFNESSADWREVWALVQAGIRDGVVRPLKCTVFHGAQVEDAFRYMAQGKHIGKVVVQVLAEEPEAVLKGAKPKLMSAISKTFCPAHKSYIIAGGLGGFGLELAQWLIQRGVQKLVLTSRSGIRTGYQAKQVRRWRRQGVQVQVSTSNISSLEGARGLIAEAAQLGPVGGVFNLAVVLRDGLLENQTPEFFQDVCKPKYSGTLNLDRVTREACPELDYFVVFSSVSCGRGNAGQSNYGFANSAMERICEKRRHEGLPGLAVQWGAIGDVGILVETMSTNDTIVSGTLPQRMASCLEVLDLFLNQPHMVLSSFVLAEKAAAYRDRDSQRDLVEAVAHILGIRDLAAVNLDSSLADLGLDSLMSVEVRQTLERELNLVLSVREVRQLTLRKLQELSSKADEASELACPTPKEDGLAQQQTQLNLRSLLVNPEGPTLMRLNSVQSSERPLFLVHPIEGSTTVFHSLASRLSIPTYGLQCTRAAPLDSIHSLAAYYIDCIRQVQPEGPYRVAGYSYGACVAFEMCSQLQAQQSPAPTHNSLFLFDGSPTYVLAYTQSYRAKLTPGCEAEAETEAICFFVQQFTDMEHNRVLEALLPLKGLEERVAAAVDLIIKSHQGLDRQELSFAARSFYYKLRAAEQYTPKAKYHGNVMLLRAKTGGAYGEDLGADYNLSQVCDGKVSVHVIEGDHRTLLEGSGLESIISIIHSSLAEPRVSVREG
aDG glyco up: increases alpha dystroglycan glycosylation | activation, % at 10 µM | Pro5-aDG cells, alpha-DG glycosylation AlphaScreen (IIH6); 0% Pro5, 100% B10-LARGE cell signal | AID 624168 | hit rate 0.22% among 360,000;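 active = activation of at least 8% versus controls, or a plate z-score of at least 8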;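 note: Pro5 are CHO cells carrying HIG-tagged alpha-DG that lacks glycosylation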
MPTP inh: inhibitors of mitochondrial permeability transition pore | inhibition, % at 10 µM | AID 602449 | hit rate 1.4% among 360,000 | isolated mouse mitochondria, Ca2+ swelling absorbance, 30 min;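 active = inhibition of 50% or more, scaled per plate between neutral and stimulator controls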;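 note: 0% = DMSO wells given calcium and 100% = 1 mM EGTA wells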
Mot1-301 SUMO: SUMOylation pathway inhibition by Mot1-301 growth rescue | S. cerevisiae Mot1-301 growth rescue, ATP luminescence, 38.5C; percent above DMSO median, 100 means doubled | growth rescue, % at 18.8 µM | hit rate 1% among 320,000 | AID 2716;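 active = every valid replicate shows activation above 250% relative to neutral control wells; inactive = the rest, any valid replicate at or below 250%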;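 note: OY570 slx delta 5 strain wells were the positive control but not used for scaling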
Yeast superoxide: yeast age-related superoxide inhibition as caloric restriction mimetic; AID 2690; hit rate 0.18% among 330,000; superoxide response (% of plate mean), % at 10 µM; S. cerevisiae aged cells, superoxide DHE fluorescence; active compounds read low;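 active = superoxide response under a set limit, about three screen SD below normal, cut at about 65% in these data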;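 note: yeast aged for seven days with compound at 30 °C before DHE staining; 100% = average MFI of all compound-treated wells on the plate with controls excluded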
H9c2 protect: protects H9c2 cardiomyocytes from peroxide injury; H2O2 injury protection, ATPLite, 2 h; protection from H2O2 cell death, % at 20 µM; hit rate 0.63% among 360,000;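 active = compounds giving at least 50% protection of heart cells from peroxide-induced death in the single-dose screen, raw or plate-pattern-corrected value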;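 note: 0% = DMSO wells with peroxide and 100% = DMSO wells without peroxide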
MPTP counter: membrane potential counter-screen of mitochondrial pore inhibitors; shares compounds with MPTP inh; isolated mitochondria, Rhodamine 123 fluorescence; inhibition, % at 10 µM; hit rate 78% among 5,000; in the data active = inhibition above about 22%;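 note: 0% = DMSO vehicle and 100% = positive control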
The depositor's hits bear a star; / = no result shown. The list is not random: actives were taken first. Their share in the collection is about 3.8%.

SMILES	FAS-TE inh	aDG glyco up	MPTP inh	Mot1-301 SUMO	Yeast superoxide	H9c2 protect	MPTP counter
CC(=O)c1ccc(NC(=O)Nc2ccc(Cl)cc2)cc1	12	2	85*	79	104	-16	86*
CCOC(=O)C1C2C=CC3(CN(CCc4ccccc4)C(=O)C13)O2 (stereo not given)	-9	0	-1	-20	107	-7	/
COc1ccccc1NC(=O)c1cc([N+](=O)[O-])ccc1N1CCOCC1	36	0	-3	-12	109	-6	/
NS(=O)(=O)c1cccc(NC(=O)Nc2ccc(Cl)cc2)c1	6	0	89*	6	96	-11	86*
Cc1ccc(COC(=O)c2nn(C)c(=O)c3ccccc23)cc1	20	0	55*	56	103	-12	34*
Cc1ccc(NC(=S)NC(NC(=O)c2ccccc2)C(Cl)(Cl)Cl)c(C)c1 (stereo not given)	15	0	73*	-14	104	-11	81*
CCCNC(=O)c1cc(S(=O)(=O)N2CCc3ccccc32)cn1C	-2	2	71*	9	84	-31	44*
CCOC(=O)Cn1nc(C)c(NC(=O)c2ccc(Cl)c([N+](=O)[O-])c2)c1C	-1	0	61*	/	102	0	77*
CCOc1ccc2c(c1)c(=O)c(S(=O)(=O)c1ccc(CC)cc1)cn2C	6	0	-1	21	97	-2	/
CCCCN1C(=N)N([C@@H](CCC)CN2CCC[C@H]2CN2C(N)=NC[C@@H]2Cc2ccccc2)C[C@H]1[C@H](C)CC	-11	0	81*	7	100	-2	-6
Cc1c(Cl)cccc1NCC(=O)Nc1ccc(Cl)cc1F	17	0	57*	24	99	-10	57*
CC(C)(C)c1nc(N2CCN(C(=O)c3ccco3)CC2)c2nnn(Cc3ccccc3)c2n1	25	1	54*	32	88	-11	69*
O=C(Nc1cc(S(=O)(=O)Nc2ccccc2Cl)ccc1O)c1sc2cc(Cl)ccc2c1Cl	0	0	94*	-10	106	-25	3
O=C(CSc1ncnc2c1sc1ccccc12)Nc1ccc(Br)cc1	-12	0	54*	6	114	-16	37*
Cc1ccc(NP(=O)(c2ccc(N(C)C)cc2NC(=O)c2cccs2)N2CCOCC2)cc1 (stereo not given)	19	2	0	2	92	-2	/
COC(=O)[C@@]1(C(C)C)N=C(c2cc(OC)c(OC)c(OC)c2)[C@]2(O1)C(=O)N(C)c1ccc(Cl)cc12	6	0	1	/	/	/	/
CCc1ccc(OCC(=O)O/N=C(\N)Cc2ccc([N+](=O)[O-])cc2)cc1	37	0	4	-1	113	-9	/
CN(C)C(CNC(=O)c1cc(S(=O)(=O)N(C)Cc2ccccc2)ccc1Cl)c1ccco1 (stereo not given)	-4	3	68*	3	108	-7	70*
O=C(COC(=O)C1CCN(C(=O)c2ccc(Cl)cc2)CC1)Nc1ccccc1F	-3	0	0	-2	89	-1	/
O=C(NCc1ccccc1)c1cc(C2CCCCN2C(=O)OCCF)on1 (stereo not given)	-2	0	2	/	/	6	/
CCCCCCOc1ccc(/C(C)=N/NC2=NCCN2)cc1	-138	0	94*	-21	97	-22	-2
O=[N+]([O-])c1ccccc1SNc1ccccc1	30	0	2	/	/	-9	/
CC(=O)c1cccc(NC(=S)NCCc2ccc(Cl)cc2)c1	12	1	83*	-2	111	-9	100*
Cc1cccc(NS(=O)(=O)Cc2ccccc2)c1C	-1	0	1	-10	102	-2	/
Cc1cccc(C)c1-n1cccc1/C=C1/C(=N)N2C(=NC1=O)SN=C2S(C)(=O)=O	9	0	67*	7	154	-12	75*
SMILES	FAS-TE inh	aDG glyco up	MPTP inh	Mot1-301 SUMO	Yeast superoxide	H9c2 protect	MPTP counter
O=C(Cn1cc(COc2c(F)c(F)cc(F)c2F)nn1)c1ccc(O)cc1	-9	0	-2	/	/	4	/
CC(C)(C)c1ccc(CC(=O)N2CCC2(C)C(=O)NS(=O)(=O)c2ccccc2Cl)cc1 (stereo not given)	-7	0	0	/	/	0	/
Cc1cc(N2CCOCC2)nc2ccc(NC(=O)CCC(=O)N3CCN(c4cccc(C(F)(F)F)c4)CC3)cc12	10	1	1	192	100	-4	/
O=S(=O)(c1cc(F)ccc1F)N1CCN(c2ncnc3ccccc23)CC1	11	1	95*	-3	99	-18	92*
Cc1ccc(S(=O)(=O)NC(=O)c2cc(C)n(-c3ccc(N(C)C)cc3)c2C)cc1	-7	0	85*	-21	91	-4	91*
O=C(Nc1cc(Sc2ccccn2)cc([N+](=O)[O-])c1)c1ccc(Cl)cc1	44	1	53*	21	114	-36	72*
CCCCSCCCNC(=O)Nc1ccc(CC)cc1	14	0	86*	177	86	-7	83*
CC(=O)c1ccc(NC(=O)CSC2=NS(=O)(=O)c3cc(Cl)ccc3N2)cc1	2	0	-2	-10	96	2	/
COc1cc(CNc2ccc(N3CCCCC3)cc2)ccc1OCC(=O)NC(C)(C)C	2	0	3	2	98	-14	/
COc1cc(NC(=O)c2ccc(-c3cccnc3)c3ccoc23)cc(OC)c1OC	0	0	-1	/	/	25	/
Oc1cccc2c(NC(=S)Nc3ccc(OC(F)F)cc3)cccc12	6	0	62*	-4	93	-14	80*
COc1ccc(N2CCN(CCCNC(=O)c3ccc(CS(=O)(=O)c4ccc(Cl)cc4)o3)CC2)cc1	-5	0	-1	-1	99	3	/
O=C(Nc1cccc(Cl)c1)c1cccc(Oc2ccc([N+](=O)[O-])cc2Cl)c1	25	0	86*	-17	90	-29	97*
Cc1ccc(Nc2nc(C)cc(C)c2C#N)c(C)c1	2	0	-1	/	/	-6	/
C=CCn1c(SCC(=O)Nc2c(C)n(C)n(-c3ccccc3)c2=O)nnc1-c1ccncc1	-10	0	0	/	/	7	/
CN(Cc1ccccc1)C(=O)c1oc(=O)c2ccccc2c1-c1ccccc1	39	0	2	53	121	-8	/
Cc1cc(C)c(CN2CCN(C(=O)Cn3cnc4c(OCc5ccccc5)ncnc43)CC2)c(C)c1	19	0	67*	12	97	-26	84*
Cc1ccc(C)c(NC(=O)CSc2nc(=O)n(CCN3CCOCC3)c3c2CCCC3)c1	-10	0	-1	-20	82	-2	/
CCOC(=O)C(=O)N/N=C/c1ccc(F)cc1	-4	0	1	-8	101	7	/

Source: PubChem BioAssay
